The source of these data is PubChem BioAssay (NCI).

The panel holds about 83,000 compounds, 20% with a hit somewhere; the sample as a whole holds those more often.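 Percent growth is the endpoint: 0 to 100 indicates growth inhibition (40 means 60% inhibition), 0 means no net growth, and negative values indicate cell death.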 Values without a mark were called inactive. Calls of active or inactive are those of the source. How the source made its calls: active means growth percent below 10; inactive means the rest.

This experiment relates to SF-268 CNS. In words: NCI-60 one-dose screen, 48 h (100 = growth as untreated, 0 = no growth, -100 = all killed). The settings on record: 10 µM unless noted.
With `CC(=O)c1c(C)[nH]c(-c2nc3ccc(N4CCN(C)CC4)cc3[nH]2)c1-c1ccc(N(C)C)cc1`, the growth is 59.4%. As to `CC(=O)c1c(C)[nH]c(-c2nc3ccc(N4CCN(C)CC4)cc3[nH]2)c1-c1ccc(OCC2CCOCC2)cc1`, the growth is 54.3%.

Take `CC/C=C\C[C@H]1CC=C2C(=O)C=C[C@@H]2CC=CCCCC(=O)O[C@@H](CCCCC)CC=C2C(=O)C=C[C@@H]2CC=CCCCC(=O)O[C@@H](CCCCC)CC=C2C(=O)C=C[C@@H]2CC=CCCCC(=O)O[C@@H](CCCCC)CC=C2C(=O)C=C[C@@H]2CC=CCCCC(=O)O1`: the growth was 12.5% [7.9 µM]. Take `O=C1c2cccc3cccc(c23)C(=O)N1CC#Cc1ccc2c3c(cccc13)C(=O)N(CCN1CCNCC1)C2=O`: the growth was 93.8%. As for `COc1ccc(NC(=O)c2ccc3c(c2)nc(-c2cc4ccccc4[nH]c2=O)n3-c2cc(C(C)(C)C)[nH]n2)cc1`, the growth was 79.3%. On to `CC(=O)NC1=C(C#N)C(c2ccccc2Cl)c2c(ccc3ccccc23)O1` (centres undefined), for which the growth was 68.5%. In the case of `CC(C)(C)c1[nH]nc2c1C(c1cc3ccccc3[nH]c1=O)Nc1cc(C(=O)OCc3ccccc3)ccc1N2` (centres undefined), the growth was 58.9%. The figure for `CC1(C)C=CC[C@]2(C)[C@H]3CC[C@@H]4[C@H]5[C@H](C(=O)/C=C/c6cccnc6)CC[C@]5(CO)CC[C@@]4(C)[C@]3(C)CC[C@@H]12` is -57.6% (active).

Take `CC1(C)[C@@H](O)CC[C@]2(C)[C@H]3CC[C@@H]4[C@H]5[C@H](C(=O)/C=C/c6ccc(C(F)(F)F)cc6)CC[C@]5(CO)CC[C@@]4(C)[C@]3(C)CC[C@@H]12`: the growth was 75.5%.
